Sampled rows, rich in hits. Any-hit rate of the full collection: about 1.2%.
USP1 inh: Inhibitors of USP1/UAF1: Primary Screen | Ubiquitin carboxyl-terminal hydrolase 1 (Homo sapiens), O94782 | Potency, µM (titrated, usually from 57.1 µM), inactives show top-dose activity change, negative = inhibition, most hits filed as inhibitors | 390,000 compounds, 0.23% hits | recombinant USP1/UAF1, Ub-Rhodamine cleavage fluorescence; note: % is set by controls: 0 for no effect and ±100 for the full control effect; nearly all actives have a fitted effect of over 60% in size
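USP1/UAF1 complex (1 nM) preincubated 15 min at room temperature with compound, then Ub-Rho substrate (150 nM final) added. Kinetic fluorescence at 480/540 nm over 6 reads at 60 s intervals; 50 mM HEPES pH 7.8, 0.5 mM EDTA, 0.1 mg/ml BSA, 1 mM TCEP, 0.01% Tween-20.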
EPAC2 antag: qHTS for Antagonist of cAMP-regulated guanine nucleotide exchange factor 2 (EPAC2): primary screen | Rap guanine nucleotide exchange factor 4 (Homo sapiens), Q8WZA2 | Potency, µM (series often up to 114 µM), inactives show at the highest dose activity, negative = inhibition, most hits filed as inhibitors | EPAC2 GEF exchange of Rap1B-BODIPY-GDP, fluorescence | 360,000 compounds, 0.18% hits; note: % is set by controls: 0 for no effect and ±100 for the full control effect; nearly all actives have a fitted effect of over 45% in size
EPAC2 ag: qHTS for Agonist of cAMP-regulated guanine nucleotide exchange factor 4 (EPAC2): primary screen | Rap guanine nucleotide exchange factor 4 (Homo sapiens), Q8WZA2 | EPAC2 activation, biochemical qHTS; response scale: 100% = 6.5 mM cAMP response | AID 720711, 2013 | Potency, µM (series often up to 154 µM), inactives show at the top dose activation, usual class: activators | 360,000 compounds, 0.079% hits; note: nearly all actives have a fitted effect of over 50% in size
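EPAC2 (100 nM) mixed with Rap1B loaded with BODIPY-GDP (250 nM) plus 50 uM unlabeled GDP; compounds pinned in, 5 min RT, then read every 5 min for 30 min (ex 480, em 540 nm). Normalized to cAMP control.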
EPAC1 antag: qHTS for Antagonist of cAMP-regulated guanine nucleotide exchange factor 3 (EPAC1): primary screen. EPAC1 GEF assay, Rap1b-BODIPY-GDP exchange fluorescence. Potency, µM (highest dose often 115 µM), inactives show at the highest dose activity change, negative = inhibition, actives largely listed as inhibitors. Rap guanine nucleotide exchange factor 3 (Homo sapiens), O95398. 360,000 compounds, 0.14% hits;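 note: plate controls were vehicle for no effect and positive control for full effect; nearly all actives have a fitted effect of over 50% in size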
EPAC1 ag: qHTS for Agonist of cAMP-regulated guanine nucleotide exchange factor 3 (EPAC1): primary screen; Rap guanine nucleotide exchange factor 3 (Homo sapiens), O95398; EPAC1 agonist qHTS, biochemical assay; response scale: 100% = response to 6.5 mM cAMP; Potency, µM (series often up to 154 µM), without a hit: at the top dose activation, most hits filed as activators; 360,000 compounds, 0.073% hits; AID 720707, 2013; note: nearly all actives have a fitted effect of over 60% in size
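EPAC1 100 nM, Rap1B–BODIPY-GDP 250 nM, unlabeled GDP 50 uM; compound titration; 5 min RT; kinetic read ex480/em540 at 5-min intervals ×30 min; data normalized to 6.5 mM cAMP agonist control.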
VDR inh: Inhibitors of the vitamin D receptor (VDR): qHTS | AID 504847, 2011 | VDR-SRC2-3 peptide fluorescence polarization, 2 h | Potency, µM, for the others: max response, negative = inhibition, actives largely listed as inhibitors | 400,000 compounds, 0.93% hits | Vitamin D3 receptor (Homo sapiens), P11473; note: % is set by controls: 0 for no effect and ±100 for the full control effect
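The screen uses fluorescence polarization to detect compounds that interfere with recruitment of the SRC2-3 coactivator peptide to VDR; plates are read after 2 h at room temperature.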
* marks the source's active call; other numbers are inactive results; [ ] = dose if it differs, or a comment. Calls come from the whole dose curve; as a rule, active = well fitted curve in the direction sought with a large enough effect; inconclusive = small, poorly fitted or top-dose-only effect, or another doubt; inactive = no such curve, though single readings can be large; an effect the other way counts as inactive or inconclusive. Potency is the fitted concentration of half-maximal effect.

Results for CCCc1c(OCCCCc2nn[nH]n2)ccc(C(C)=O)c1O ?
USP1 inh: -16.6%; EPAC2 antag: inconclusive; EPAC2 ag: -13.4%; EPAC1 antag: 0.0%; EPAC1 ag: -26.6%; VDR inh: 44.7µM*

Results for CC[C@H](C)[C@@H](NC(=O)O[C@@H]1Cc2cc(OC)ccc2O[C@H]1c1cccc(OC)c1)C(=O)OC ?
VDR inh: 4.7%

Results for C[C@@H]1C(=O)N(S(=O)(=O)c2ccccc2[N+](=O)[O-])[C@H]1c1ccc(-c2ccccc2)cc1 ?
VDR inh: -20.3%

Results for CCS(=O)(=O)C1=NN2C(=N)/C(=C\c3ccc(OS(=O)(=O)c4ccccc4)cc3)C(=O)N=C2S1 ?
USP1 inh: -22.8%; EPAC2 antag: -28.6%; EPAC2 ag: 5.8%; EPAC1 antag: -28.6%; EPAC1 ag: -0.7%; VDR inh: 50.1µM*

What do the screens show for `CCC1CC=CC2C1C(=O)N(Cc1ccccc1)C2c1ccc(OC)c(Cl)c1` (stereo unspecified)?
VDR inh: 11.2%

What do the screens show for `CCNc1ccc(C(=O)O)cc1N`?
USP1 inh: -4.5%; EPAC2 antag: 2.3%; EPAC2 ag: 0.9%; EPAC1 antag: -14.4%; EPAC1 ag: -2.7%; VDR inh: 79.4µM*

How did COc1ccc(C2CC2/C(=N/O)c2ccccn2)cc1 (stereo unspecified) do in these assays?
USP1 inh: -14.1%; EPAC2 antag: inconclusive; EPAC2 ag: 3.9%; EPAC1 antag: 13.7%; EPAC1 ag: -0.5%; VDR inh: -5.8%

How did CNc1nc(-c2cccc(NS(C)(=O)=O)c2)nc2ccccc12 do in these assays?
VDR inh: 44.7µM*

Results for N#Cc1c(SCC(=O)Nc2nncs2)sc2c(O)cc(=O)[nH]c12 ?
USP1 inh: -10.3%; EPAC2 antag: 1.1%; EPAC2 ag: 7.1%; EPAC1 antag: 89.1µM*; EPAC1 ag: -9.1%; VDR inh: 3.1%

What do the screens show for `Cc1ccc(C(=O)Nc2ccc3ncccc3c2)cc1`?
USP1 inh: -20.9%; EPAC2 antag: 7.2%; EPAC2 ag: 0.6%; EPAC1 antag: 2.0%; EPAC1 ag: -4.5%; VDR inh: 2.1%

How did COc1cc(NC(=O)CSc2nc(-c3ccc(C(C)C)cc3)no2)cc(OC)c1 do in these assays?
USP1 inh: -22.4%; VDR inh: 21.5%

Results for CCOc1cc(C(=O)Nc2ccc(-c3nc4ccccc4s3)cc2Cl)cc(OCC)c1OCC ?
USP1 inh: 5.4%; VDR inh: 17.3%

What do the screens show for `C=C[C@@]1(C)CC[C@H]2C(=CC[C@@H]3[C@]2(C)CCC[C@@]3(C)C(=O)O)C1`?
VDR inh: -8.4%

What do the screens show for `COc1ccc(-c2cnnc(N/N=C/c3ccc(C)o3)n2)cc1`?
USP1 inh: -16.7%; EPAC2 antag: 8.9%; EPAC2 ag: 2.0%; EPAC1 antag: 4.6%; EPAC1 ag: 14.0%; VDR inh: 44.7µM*

How did Cc1ccc(NC(=O)c2cncc(Br)c2)cc1S(=O)(=O)N(C)C do in these assays?
USP1 inh: -19.0%; EPAC2 antag: 11.2%; EPAC2 ag: -0.9%; EPAC1 antag: 13.0%; EPAC1 ag: -2.5%; VDR inh: 44.7µM*

What do the screens show for `O=C1c2ccccc2-c2cccc(NS(=O)(=O)c3ccc(C(F)(F)F)cc3)c21`?
USP1 inh: 28.2µM*; EPAC2 antag: 18.7%; EPAC2 ag: 4.1%; EPAC1 antag: 13.8%; EPAC1 ag: 14.6%; VDR inh: 8.5%

What do the screens show for `CC(C)CCn1c(SCc2ccc(Cl)cc2)nc2c1c(=O)[nH]c(=O)n2C`?
USP1 inh: -19.9%; EPAC2 antag: -1.9%; EPAC2 ag: -2.4%; EPAC1 antag: 4.2%; EPAC1 ag: 1.7%; VDR inh: inconclusive

Results for CC(C)CC1=NN2C(=N)/C(=C\c3coc4ccccc4c3=O)C(=O)N=C2S1 ?
USP1 inh: 28.2µM*; EPAC2 antag: 159.3%; EPAC2 ag: 63.1µM*; EPAC1 antag: 97.1%; EPAC1 ag: 63.1µM*; VDR inh: 79.4µM*

How did Oc1ccc(Nc2nc(-c3ccccc3)nc3ccccc23)cc1 do in these assays?
USP1 inh: -0.4%; EPAC2 antag: -2.8%; EPAC2 ag: 6.9%; EPAC1 antag: -21.2%; EPAC1 ag: 8.2%; VDR inh: -21.1%

How did COc1ccc2[nH]cc(CCNc3ncncc3-c3ccccc3C)c2c1 do in these assays?
VDR inh: -27.3%

Results for Cc1cc(C(=O)COC(=O)c2cc(O)c3ccccc3c2O)c(C)n1CC1CCCO1 (stereo unspecified) ?
USP1 inh: inconclusive; EPAC2 antag: -1.0%; EPAC2 ag: 8.4%; EPAC1 antag: -18.9%; EPAC1 ag: 3.1%; VDR inh: 70.8µM*

How did COc1cc(NCCCCCCN)c2ncccc2c1OC do in these assays?
USP1 inh: 8.91µM*; EPAC2 antag: -22.9%; EPAC2 ag: 13.8%; EPAC1 antag: -10.0%; EPAC1 ag: 7.6%; VDR inh: -16.0%

Assay outcomes from PubChem BioAssay.
